# Experimental data reported in PubChem BioAssay (Tox21).
# Where “and” joins values, the source holds several entries; their conditions need not be identical. Equal entries are not always repeated. Inconclusive results are not listed. Calls of active or inactive are those of the source. The call rests on the fitted dose curve.
# Assay: qHTS assay to identify small molecule antagonists of the sonic hedgehog signaling (Shh) pathway (AID 1259369); further: nearly all actives have a fitted effect of over 45% in size
# Settings: NIH/3T3 Gli1-Luc reporter, Shh antagonist, luminescence 24 h; series mostly up to 92.4 µM; activity change, negative = inhibition: at the top concentration
# Description: U.S. Tox21 Program National Center for Advancing Translational Sciences [NCATS] NIH Chemical Genomics Center [NCGC] U.S. Environmental Protection Agency [EPA] National Institutes of Environmental Health Sciences [NIEHS] National Toxicology Program [NTP] U.S. Food and Drug Administration [FDA] Tox21 Assay Overview: The sonic hedgehog (Shh) pathway is essential for normal embryonic development. Dysregulation of the Shh pathway can cause severe developmental defects in organs. Therefore chemicals that interfere with the pathway are potential developmental toxicants. A cell line designated 3T3Gli1-Luc (DMB/OARSA/CFSAN/FDA, Laurel, MD), a NIH/3T3 derived clone containing stably integrated Gli1-Luc reporter is used to detect chemical interference of the Shh pathway, by changes in the expression of the firefly Luc gene under the control of the Gli1 transcriptional response element. This cell line was used to screen Tox21 libraries for identifying and prioritizing the potential developmental toxicants that interfere Shh pathway. Conditioned medium-stimulated mode was used to screen for chemicals inhibiting Shh signaling.
# Tox21 Assay Protocol Summary: 3T3 Gli1-Luc cells were dispensed at 2,000 per well in 5uL of culture medium into white solid bottom 1536-well plates (Greiner Bio-One, Monroe, NC) using a Multidrop Combi (Thermo Scientific, Waltham, MA) dispenser. The assay plates were incubated at 37 C and 5% CO2 for 4hr, and then 23nL of compounds dissolved in DMSO and positive control were transferred using a Pintool station (Wako, San Diego, CA). The compound transfer was followed by the addition of 1ul conditioned medium or assay buffer using two separate tips of Flying Reagent Dispenser (FRD, Aurora Discovery, San Diego, CA). The assay plates were incubated at 37C and 5% CO2 for 24hr. For luciferase read, 4uL of Amplite Luciferase reporter gene assay reagent (AAT Bioquest, Inc. Sunnyvale, CA) was added to each well of the assay plates using FRD and incubated at room temperature for 30min. The luminescence signal was measured using a ViewLux plate reader (Perkin Elmer, Shelton, CT).
# On the % scale 0 is the no-effect control and ±100 the full control effect; potency means the concentration at half of the fitted maximal effect.
SMILES,"activity change, negative = inhibition",Potency
NS(=O)(=O)c1ccc(N2CCCCS2(=O)=O)cc1,24.6% [at 42.5 µM] (inactive),–
O=[N+]([O-])c1ccc2[nH]ncc2c1,-3.65% (inactive),–
Cc1[nH]c(C)c(Cl)c(=O)c1Cl,33.7% [at 19 µM] (inactive),–
COc1cc(Cl)c(OC)cc1N,-40.1% (inactive),–
CN(C)CCOC(c1ccccc1)c1ccc(Br)cc1 (stereo not given),–,2.11 µM (active)
ClCCOCCOCCCl,1.88% (inactive),–
OC[C@H]1O[C@@H](OCCc2ccc(O)cc2)[C@H](O)[C@@H](O)[C@@H]1O,13.6% [at 42.5 µM] (inactive),–
CCOc1ccc(N)c([N+](=O)[O-])c1,-3.55% (inactive),–
NCC(=O)CCC(=O)O,19.1% [at 42.5 µM] (inactive),–
C[C@@H]1C[C@H]2[C@@H]3CCC4=CC(=O)C=C[C@]4(C)[C@@]3(F)[C@@H](O)C[C@]2(C)[C@@]1(O)C(=O)COC(=O)c1ccncc1,3.22% [at 42.5 µM] (inactive),–
Nc1ncn([C@H]2C[C@H](O)[C@@H](CO)O2)c(=O)n1,24% [at 42.5 µM] (inactive),–
CCOCC(O)COc1ccc(NC(=O)CC[S+](C)C)cc1 (stereo not given),6.78% [at 42.5 µM] (inactive),–
CN(C)c1ccc(/C=C/c2ccc([N+](=O)[O-])cc2)cc1,48% [at 8.39 µM] (inactive),–
C[C@@H](c1ncncc1F)C(O)(Cn1cncn1)c1ccc(F)cc1F (stereo not given in full),4.16% [at 42.5 µM] (inactive),–
C=CC(=O)OCCOCCOCCOCCOC(=O)C=C,–,3.08 µM (active) and 6.06 µM (active)
C#C[C@]1(O)CC[C@H]2[C@@H]3CCc4cc(OC5CCCC5)ccc4[C@H]3CC[C@@]21C,-19.7% [at 42.5 µM] (inactive),–
O=C(O)C1(C(=O)O)CCC1.[NH2-].[NH2-].[Pt+2],29.8% [at 42.5 µM] (inactive),–
Cn1c(=O)cc(Oc2ccc(F)cc2F)c2cnc(NCC(C)(C)O)nc21,–,27.3 µM (active)
CC(=O)NO,23.1% [at 42.5 µM] (inactive),–
CCCCCCCC#N,–,30.6 µM (active)

SMILES,"activity change, negative = inhibition",Potency
c1cc(CCCc2ccncc2)ccn1,-26.5% (inactive),–
CCCCCCCCCCCCCCOS(=O)(=O)O,5.23% (inactive),–
CCCCC(CC)COC(=O)COc1ccc(Cl)cc1Cl (stereo not given),-1.71% (inactive),–
CCCCC(CC)COC(=O)CCCCCCCCC(=O)OCC(CC)CCCC (stereo not given),4.13% (inactive),–
COc1ccc(S(=O)(=O)N2C(=O)[C@@](c3ccccc3OC)(N3C[C@H](O)C[C@H]3C(=O)N(C)C)c3cc(Cl)ccc32)c(OC)c1,–,15.4 µM (active)
CCCCCCCCCCCCCCCCOS(=O)(=O)O,24.8% [at 42.5 µM] (inactive),–
Cc1ccc(C(=O)Oc2ccc(C(O)CNC(C)(C)C)cc2OC(=O)c2ccc(C)cc2)cc1 (stereo not given),-6.4% [at 42.5 µM] (inactive),–
CCCCCCCCCOS(=O)(=O)O,17.1% (inactive),–
O=C(O)c1ccco1,0% (inactive),–
CCCCCCCCCc1ccc(OCCOCCO)cc1,–,8.1 µM (active)
CNCCCCOc1ccccc1Cc1ccccc1,–,10.6 µM (active)
COc1ccc(-c2nc3ccc(C4=NNC(=O)CC4C)cc3[nH]2)cc1 (stereo not given),–,8.41 µM (active)
Clc1ccc2c(c1)CCc1cccnc1C2=C1CCNCC1,–,1.68 µM (active)
Cc1oc2c(NC(=O)c3c(Cl)cccc3Cl)cccc2c1C(C)(C)O,–,8.63 µM (active)
C[N+](C)(C)CCOC(=O)CCC(=O)OCC[N+](C)(C)C,0.521% [at 42.5 µM] (inactive),–
CCOC(=O)C(O)c1ccccc1 (stereo not given),30.5% [at 42.5 µM] (inactive),–
CCCCCCCCCCCc1ccccc1,19.3% (inactive),–
CNCCCN1c2ccccc2CCc2ccccc21,–,5.96 µM (active)
COCCCN1CCC(NC(=O)c2cc(Cl)c(N)c3c2OCC3)CC1,4.58% [at 42.5 µM] (inactive),–
CCCCCCCN,9.07% (inactive),–
